Hits are enriched below; roughly 9.4% of the tested compounds scored in any of these assays.
SMN2 splice up: enhancers of SMN2 splice variant expression | 210,000 compounds, 2.8% hits | HEK293 SMN2-luciferase splicing reporter, luminescence, 30-36 h | Potency, µM (doses to about 46.1 µM), for inactives: top-dose activity change, positive = activation, usual class: activators; also: % of control where 0% means no effect; nearly all actives have a fitted effect of over 55% in size
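HEK293 cells carry an SMN2 minigene-luciferase reporter in which exon 7 inclusion puts luciferase in frame. Cells were seeded at 2000 cells/well, attached for 10-12 hours, then exposed to compounds for 30-36 hours at 37C before ONE-Glo luminescence.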
FLuc counter: inhibits or activates purified firefly luciferase, miR-21 counter-screen; purified FLuc, Km substrates, luminescence inhibition; P08659; Potency, µM (series often up to 57.5 µM), without a hit: at the highest dose activity change, negative = inhibition, hits mostly inhibitors; AID 588342; 360,000 compounds, 6.9% hits;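 also: plate controls were vehicle for no effect and reference inhibitor for full effect; nearly all actives have a fitted effect of over 55% in size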
Target sequence (P08659 whole entry, looked up): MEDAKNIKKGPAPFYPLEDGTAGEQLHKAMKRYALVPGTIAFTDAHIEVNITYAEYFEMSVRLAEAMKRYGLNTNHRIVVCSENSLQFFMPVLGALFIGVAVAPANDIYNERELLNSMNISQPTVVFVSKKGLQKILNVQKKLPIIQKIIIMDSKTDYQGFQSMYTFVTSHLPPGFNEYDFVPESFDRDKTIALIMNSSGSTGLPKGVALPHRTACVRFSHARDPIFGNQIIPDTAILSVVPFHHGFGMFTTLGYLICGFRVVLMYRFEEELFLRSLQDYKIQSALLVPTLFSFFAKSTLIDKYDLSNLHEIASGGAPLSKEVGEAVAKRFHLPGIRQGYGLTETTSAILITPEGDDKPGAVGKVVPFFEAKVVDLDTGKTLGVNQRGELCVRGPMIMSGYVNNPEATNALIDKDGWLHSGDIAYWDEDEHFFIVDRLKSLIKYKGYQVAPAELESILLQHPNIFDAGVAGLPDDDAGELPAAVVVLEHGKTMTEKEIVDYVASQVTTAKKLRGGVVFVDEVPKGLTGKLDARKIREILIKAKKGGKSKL
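Purified P. pyralis luciferase, 10 nM final, with Km-level 10 uM D-luciferin and 10 uM ATP in 50 mM Tris acetate pH 7.5, 10 mM Mg acetate, 0.01% Tween-20, 0.05% BSA; 6-point qHTS titration about 60 µM downward; luminescence read.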
NPC1 promoter act: activates the NPC1 promoter; Huh7 NPC1 promoter luciferase reporter, 24 h; Potency, µM (series often up to 9.22 µM), for the others: at the highest dose activation, hits mostly activators; 320,000 compounds, 2.4% hits; also: % of control where 0% means no effect; nearly all actives have a fitted effect of over 60% in size
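Luminescence from an NPC1 promoter-driven luciferase reporter in stably transfected Huh7 cells was measured after 24 h compound treatment at 37 °C, followed by 10 min ambient incubation with luciferase detection reagent.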
Rab9 promoter act: Rab9 promoter activation; Huh7 Rab9 promoter-luciferase reporter, luminescence, 24 h; Potency, µM (titrated, usually from 9.22 µM), without a hit: at the top dose activation, negative = inhibition, most hits filed as activators; 320,000 compounds, 2.8% hits; AID 485297; also: % of control where 0% means no effect; nearly all actives have a fitted effect of over 60% in size
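Huh7 cells stably carrying Rab9 promoter–luciferase reporter, plated 1500 cells/well, compound added after 2 h and incubated 24 h at 37 °C; luciferase luminescence then read after 10 min with detection reagent.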
ELG1 genotox: induces genotoxicity in HEK293T cells with luciferase-tagged ELG1; AID 504466; Potency, µM (titrated, usually from 46 µM), inactives show top-dose activity change, positive = activation, most hits filed as activators; HEK293T ELG1-luciferase reporter, luminescence, 16 h; 330,000 compounds, 1.3% hits; also: % of control where 0% means no effect; nearly all actives have a fitted effect of over 60% in size
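Genotoxicity was scored as increased ELG1-luciferase reporter signal, measured by ONE-Glo luminescence (30 min, room temperature). Compound or vehicle exposure of the HEK293T reporter cells lasted 16 hr at 37°C.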
ELG1 DNA repair: ELG1-dependent DNA repair inhibition | HEK293T ELG1-luciferase reporter, luminescence, 16 h; DNA damage induced by 5-fluorouridine | Potency, µM (highest dose often 46.1 µM), without a hit: at the highest dose activity change, negative = inhibition, hits mostly inhibitors | AID 504467 | 330,000 compounds, 2.3% hits; also: % is scaled to controls: 0 for no effect and ±100 for the full control effect; nearly all actives have a fitted effect of over 55% in size
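Step one: seed 2,000 cells per well. Step two: pin-transfer compound or DMSO alongside 5-fluorouridine. Step three: incubate 16 hr, 37 °C, 5% CO2. Step four: add ONE-Glo, wait 30 min, read luminescence.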
* hit, by the source's call; ? = inconclusive; nt = no result given; [ ] = dose if it differs, or a comment. Calls follow the shape of the dose curve; as a rule, active = well fitted curve in the direction sought with a large enough effect; inconclusive = small, poorly fitted or top-dose-only effect, or another doubt; inactive = no such curve, though single readings can be large; an effect the other way counts as inactive or inconclusive. Potency is read from the fitted curve at half-maximal effect.

SMILES	SMN2 splice up	FLuc counter	NPC1 promoter act	Rab9 promoter act	ELG1 genotox	ELG1 DNA repair
Cc1cccc(C(=O)O/N=C(\N)c2cccc([N+](=O)[O-])c2)c1	15.9%	1.35µM*	?	17.7%	?	?
Clc1ccc(-c2csc(N/N=C/c3ccco3)n2)cc1	nt	13.5µM*	?	?	3.3%	?
Cc1cc(C)n(-c2nc3c(c(=O)[nH]c(=O)n3C)n2CCc2ccccc2)n1	14.1µM*	2.3%	1.8%	1.3%	-3.6%	?
COc1ccc2nc(NC(=O)CSc3nnnn3C)sc2c1	nt	?	2.82µM*	3.16µM*	14.5%	?
C/C(=N\NC(=O)CSc1nc2ccccc2o1)c1ccc(O)cc1	10.5%	16.9µM*	1.2%	3.5%	9.3%	?
C=CC1CO1 (stereo not drawn)	1.7%	nt	nt	nt	nt	nt
CCCS(=O)(=O)O	-5.1%[9.22 µM]	nt	nt	nt	nt	nt
CN1CCN(CCCNC(=O)Cn2c(-c3cccs3)cc3cc(Cl)ccc32)CC1	nt	-1.1%	nt	nt	nt	nt
CC(=O)N/C(=C\c1ccccc1)C(=O)OCc1ccccc1	nt	-0.9%	3.6%	11.8%	3.3%	15.6%
Cc1ccc2nc(-c3ccc(N4C(=O)CC(N5CCN(CCO)CC5)C4=O)cc3)sc2c1 (stereo not drawn)	18.3%	8.49µM*	11.5%	10.2%	?	?
Cc1cc(NC(=O)c2ccc(Br)cc2)nc(C)n1	nt	?	-0.2%	-2.9%	-0.1%	16.5%
Cc1ccc(NC(=O)CSc2nsc(SCC(=O)Nc3ccc(C)cc3C)c2C#N)c(C)c1	nt	3.6%	-6.3%	-5.1%	7.2%	6.7%
COC(=O)Cc1ccc(NC(C)=O)cc1	nt	-0.3%	7.2%	-3.9%	4.5%	19.0%
O=C(CN1C(=O)COc2ccc(Cl)cc21)Nc1ccc(F)cc1	3.2%	-3.0%	nt	nt	nt	nt
Cc1ccc(C(=O)Nc2sc3c(c2C(=O)O)CCCCC3)o1	12.6µM*	2.69µM*	3.55µM*	3.55µM*	2.3%	3.1%
CC(Oc1ccccc1)C(=O)Nc1nc(-c2ccccn2)cs1 (stereo not drawn)	nt	-26.0%	-15.4%	-16.6%	15.5%	?
CN(C)CCCN1C(=O)c2cccc3c([N+](=O)[O-])ccc(c23)C1=O	-36.2%	-4.4%	-16.4%	-15.4%	-19.2%	13µM*
CCOc1ccccc1N(CC(=O)N1CCc2ccccc2C1)S(=O)(=O)c1ccccc1	-3.0%	-7.7%	nt	nt	nt	nt
O=C(/C=C/c1ccc(Cl)cc1Cl)OCC(=O)N1CCCC1	nt	15.1µM*	-4.5%	11.8%	3.9%	?
CCOC(=O)c1ccc(NC(=O)c2ccc(NC(=O)c3ccccc3)cc2)cc1	?	-1.4%	-3.9%	-4.2%	?	-19.0%
Cc1ccc(CNC(=O)CCc2nc3cccnc3n2Cc2ccccc2)cc1	-11.7%	7.5%	nt	nt	nt	nt
CC(/C=N/Nc1nc2ccccc2[nH]1)=C\c1ccccc1	2.51µM*	0.675µM*	0.501µM*	0.398µM*	0.82µM*	?
Nc1nc(CSc2ccc(Cl)cc2)nc(N2CCCCC2)n1	-5.9%	?	-2.4%	-6.1%	-0.1%	1.1%
Cc1cc(C)c(NC(=O)Cn2nnc3sc4c(c3c2=O)CCC(C(C)(C)C)C4)c(C)c1 (stereo not drawn)	-3.5%	2.6%	nt	nt	nt	nt
CN(C)CCCNc1c2c(nc3cc(-c4cccc(F)c4)nn13)CCC2	nt	0.6%	-4.3%	-1.7%	3.6%	25.5%
COc1ccc(-n2c(C)cc(/C=C3/SC(=O)N(CC(=O)N4CCOCC4)C3=O)c2C)cc1	4.2%	1.69µM*	14.3%	23.5%	2.8%	?
Cc1nc2ccc(NC(=O)CCC3CCCC3)cc2s1	nt	12µM*	?	?	?	?
Oc1[nH]c2ccc(Br)cc2c1N=Nc1ccc(F)cc1	nt	1.6%	5.6%	-1.0%	2.9%	8.5%
COc1ccc(-n2nc(C(=O)NCC(=O)NCCC3=CCCCC3)c3ccccc3c2=O)cc1	nt	-4.3%	-1.4%	-2.8%	-20.8%	16.4µM*
CCn1c(C)c(C2N3CC4(C)CN2CC(CC)(C3)C4=O)c2ccccc21 (stereo not drawn)	16.7%	3.8%	nt	nt	nt	nt

Screens: PubChem, National Center for Advancing Translational Sciences (NCATS)
